Experimental data: PubChem BioAssay AID2315 (National Center for Advancing Translational Sciences (NCATS), 2010)
The campaign covered roughly 290,000 compounds. About 27,000 (9.3%) were called active. Rule as the data show it: active = inhibition mostly above about 28% (no sharp cut-off); inactive = mostly below about 43%. What follows is part of a selection rich in actives, with near analogues and random picks from the rest.

Experiment: A qHTS for Small Molecule Inhibitors of Shiga Toxin; also: 0% is about no effect
Conditions: Vero cells, Shiga toxin protein synthesis inhibition reporter; at 38.7 µM, stronger effect = higher value

| Structure (SMILES) | inhibition |
| --- | --- |
| FC(F)(F)c1cccc(NC(=S)Nc2cccc(Cl)c2)c1 | 1.44% (inactive) |
| N#C/C(=C1/CCCN1)c1ccccn1 | -5.25% (inactive) |
| O=C(CSc1ncn[nH]1)Nc1nc(-c2cccc([N+](=O)[O-])c2)cs1 | 8.25% (inactive) |
| O=C(Nc1ccc(F)cc1)c1cc2c(s1)CCCC2 | 127% (active) |
| CN1CCN(CC(=O)Nc2sc3c(c2C#N)CCC(C(C)(C)C)C3)CC1 (stereo not drawn) | -10.4% (inactive) |
| CN(C)c1ccc(-c2nnc(-c3cccnc3)o2)cc1 | 104% (active) |
| CN(C(=O)C1CCN(c2ncnc3c2nc2n3CCCCC2)CC1)C1CCCCC1 | -2.24% (inactive) |
| O=C(O)C1CCC(CNS(=O)(=O)c2ccc(Br)cc2)CC1 (stereo not drawn) | -6.36% (inactive) |
| Cc1ccc(C)c(NC(=S)NNC(=O)c2csc(C)c2)c1 | 22.3% (active) |
| CCOC(=O)c1sc(=NC(=O)/C=C/c2cccs2)n(C)c1C | 88% (active) |
| CCCOc1ccc(CNC(=O)C2CCN(c3nn4c(=O)cc(C)nc4s3)CC2)cc1 | -3.64% (inactive) |
| Cc1ccc(-c2csc(NNC(=O)c3ccccc3)n2)cc1 | 1.14% (inactive) |
| COc1ccccc1OCCNC(=O)CCNC(=O)c1ccccc1Cl | 5.05% (inactive) |
| O=C(c1ccc(S(=O)(=O)N2CCCC2)cc1)N1CCN(c2ccccc2F)CC1 | -13.1% (inactive) |
| O=C(c1ccc(F)cc1)N1CCCC(c2nc(-c3cccs3)no2)C1 (stereo not drawn) | 16.4% (inactive) |
| O=C(N/N=C/c1ccco1)c1ccc(C(=O)N/N=C/c2ccco2)o1 | -3.95% (inactive) |
| CCn1ccnc1CN(C)Cc1nc(-c2ccc3c(c2)OCO3)no1 | 50.1% (active) |
| COC(=O)c1cccc(C(=O)N2CCCC(Nc3ccc4c(c3)OCCO4)C2)c1 (stereo not drawn) | 2.25% (inactive) |
| C/C(=N\Nc1nncc2ccccc12)c1ccc(Cl)c([N+](=O)[O-])c1 | 59.8% (inactive) |
| COc1ccc(CSc2nnnn2-c2ccc(O)cc2)cc1F | 19.9% (inactive) |
| O=C(Nc1ccc(N2CCCC2=O)cc1)c1cncc(Br)c1 | -22% (inactive) |
| CSc1nnc(C2CCCN(CC(=O)Nc3ccccc3N3CCOCC3)C2)n1C(C)C (stereo not drawn) | -9.97% (inactive) |
| O=C(CCNS(=O)(=O)c1cccs1)N1CCN(c2ccc(F)cc2)CC1 | -7.67% (inactive) |
| COc1cccc(C2CC(c3ccccc3)=NN2S(=O)(=O)c2ccccc2)c1OC (stereo not drawn) | -3.39% (inactive) |

| Structure (SMILES) | inhibition |
| --- | --- |
| CCc1ccc(OC(C)C(=O)Nc2ccc(S(=O)(=O)Nc3cc(C)on3)cc2)cc1 (stereo not drawn) | -9.78% (inactive) |
| Cc1ccccc1CN1C(=O)c2ccccc2Sc2ccc(C(=O)NCCCN3CCOCC3)cc21 | -7.27% (inactive) |
| Cc1ccc(CC2CC(=O)N(c3cc(C)ccc3C)C2=O)cc1 (stereo not drawn) | -11.4% (inactive) |
| Cc1ccc(C)c(-n2cc(CN3CCN(C(=O)c4ncn[nH]4)CC3)c(-c3ccccc3)n2)c1 | 8.93% (inactive) |
| COc1ccc(/C=C(\C#N)c2c[nH]c3ccccc23)cc1 | 68% (active) |
| COC(=O)CCNc1ccc2c(c1)OCCO2 | 155% (active) |
| O=C(CN1CCN(c2ccc(F)cc2)CC1)Nc1ccccc1 | -6.95% (inactive) |
| CC(=O)c1ccc(S(=O)(=O)N2CCC(Oc3ccc(-n4cnnn4)cc3)CC2)cc1 | -8.24% (inactive) |
| Cc1ccc(Oc2nc(-c3ccccn3)nc3ccccc23)cc1 | 57.7% (active) |
| CCOC(CNC(=O)C1CCN(S(=O)(=O)c2ccc3nc4c(c(C(=O)O)c3c2)CC(C)CC4)CC1)OCC (stereo not drawn) | 16.6% (inactive) |
| CCc1ccc(S(=O)(=O)N/N=C\c2ccc([N+](=O)[O-])o2)cc1 | 9.6% (inactive) |
| CCCOc1ccc(Cc2c(O)nc(N)[nH]c2=O)cc1C | 1.67% (inactive) |
| COc1ccc(OC)c(-c2csc(NC(=O)C3=NNC(=O)CC3)n2)c1 | -5.75% (inactive) |
| O=C(c1ccc(CS(=O)(=O)c2ccccc2)o1)N1CCN(c2ccccc2)CC1 | -5.16% (inactive) |
| O=C(OCc1ccc(Br)cc1)c1cccc(-c2nnc(-c3ccccc3)o2)c1 | 31.1% (inactive) |
| CC(C)Nc1nnc(SCC(=O)/C=C2\N(C)c3ccccc3C2(C)C)s1 | 13.3% (inactive) |
| C/C(=N\NC(=O)c1nc(C)cc(C)n1)c1ccccc1 | 86.5% (active) |
| COc1ccc2oc(=N)c(C(=O)Nc3ccc(Br)cc3)cc2c1 | 14.3% (inactive) |
| O=C(Nc1cc(C(F)(F)F)ccc1Cl)c1cc(C2CC2)on1 | -4.26% (inactive) |
| CCO[C@@H]1OC(C(=O)NCc2nc3ccccc3[nH]2)=C[C@H](C2CCCCC2)[C@H]1CCCO | -8.66% (inactive) |
| FC(F)Oc1ccc(NC(=S)NCc2ccco2)cc1Cl | 9.56% (inactive) |
| O=C(Nc1ccc([N+](=O)[O-])cc1)C1(c2ccccc2)CCOCC1 | -4.2% (inactive) |
| CC(=O)c1ccc(N2CCN(S(=O)(=O)c3c(C)[nH]c(=O)[nH]c3=O)CC2)cc1 | 16.6% (inactive) |
| O=C(Nc1cccc(O)c1)c1ccc(C(=O)c2ccccc2)o1 | 88% (active) |

| Structure (SMILES) | inhibition |
| --- | --- |
| CC(C)CNC(=O)C(=O)NCc1ccccc1 | 15.5% (inactive) |
| CC(=O)Nc1ccc(NC(=O)c2ccc3c(c2)C(=O)N(c2ccccc2C)C3=O)cc1 | -4.3% (inactive) |
| O=C(Nc1cccc(Cl)c1)c1cc(S(=O)(=O)N2CCCCC2)c[nH]1 | -7.57% (inactive) |
| COc1ccc(CNC(=O)c2cc(C(=O)C3CC3)c[nH]2)cc1 | 27.9% (inactive) |
| Cc1ccc(NC(=O)NC(=O)CSc2nnc(-c3ccc(OC(F)F)cc3)n2N)c(C)c1 | 12.9% (inactive) |
| COc1ccc(S(=O)(=O)Nc2ccccc2C(=O)N2CCCC2)cc1C | 5.33% (inactive) |
| CCN(C(=O)CN1C(=O)/C(=C/c2ccc(F)cc2)SC1=S)C1CCS(=O)(=O)C1 (stereo not drawn) | -8.73% (inactive) |
| Cc1ccc(S(=O)(=O)N2CCC3(CC2)OCCO3)c(C)c1 | 19.9% (inactive) |
| Cc1nn(CC2CC2)c(=O)n1N(C)c1ncc(C(F)(F)F)cc1Cl | -23.8% (inactive) |
| O=c1cc(-c2ccc(O)cc2)oc2c([C@@H]3O[C@H](CO)[C@@H](O)[C@H](O)[C@H]3O)c(O)cc(O)c12 | 18.1% (inactive) |
| Nc1nnc(SCCN2C(=O)c3ccccc3S2(=O)=O)s1 | -8.37% (inactive) |
| Cc1cc(-c2n[nH]c(=S)n2/N=C/C(Br)=C/c2ccccc2)n[nH]1 | 91.5% (active) |
| Cc1cc(C)c2oc(C(=O)Nc3ccc(S(=O)(=O)Nc4nccc(C)n4)cc3)cc(=O)c2c1 | 2.27% (inactive) |
| CC(=O)Nc1ccc(NS(=O)(=O)c2ccc3c(c2)NC(=O)CC(=O)N3)cc1 | -11.9% (inactive) |
| COC(=O)C1=CN(Cc2ccc(OC)cc2)C=C(C(=O)OC)C1c1ccc(O)c(OC)c1 | -14.4% (inactive) |
| Cc1ccc(-n2c(-c3ccc(Cl)cc3)n[nH]c2=S)cc1 | 4% (inactive) |
| COc1ccc(-c2nn(-c3ccccc3)cc2/C=N/Nc2ccccn2)cc1OC | 24.4% (active) |
| Cc1ccc(SCC(=O)NNC(=O)c2ccc(S(C)(=O)=O)cc2)cc1 | -6.84% (inactive) |
| COc1ccc(N2CCN(C(=O)c3cccs3)CC2)cc1 | 41.6% (inactive) |
| COc1cccc(NC(=O)NCCN2CCCCC2)c1 | 17.6% (inactive) |
| Cc1sc2nc(SCCO)n(-c3ccccc3)c(=O)c2c1C | -3.85% (inactive) |
| Cc1nc(COc2cccc(Cl)c2)sc1C(=O)/C=C/N(C)C | 48.6% (inactive) |
| Cc1cc(C)cc(NS(=O)(=O)c2ccc(F)cc2)c1 | 8.8% (inactive) |
| Cc1cc(NS(=O)(=O)c2ccc(NC(=S)NC(=O)c3ccc(F)cc3Cl)cc2)no1 | 16.8% (inactive) |

| Structure (SMILES) | inhibition |
| --- | --- |
| C/C(=N/NC(=O)C1COc2ccccc2O1)c1ccco1 (stereo not drawn) | 3.3% (inactive) |
| COc1ccc(Oc2cn[nH]c2-c2ccc(OC)cc2O)cc1 | -5.45% (inactive) |
| NC(=O)C(Cc1ccccc1)NC(=O)C12CC3CC(CC(C3)C1)C2 (stereo not drawn) | -10.9% (inactive) |
| Cc1cccc(N2C(=O)SC(N(CC(=O)O)c3cccc(C)c3)C2=O)c1 (stereo not drawn) | 49.7% (inactive) |
| Cc1ccc(F)cc1NC(=O)c1ccc2c(c1)OCO2 | 43.8% (active) |
| COc1cccc(NC(=O)CN2CCN(c3nc(-c4cccc(OC)c4)cs3)CC2)c1 | -2.33% (inactive) |
| CCOC(=O)CSc1nc(N2CCOCC2)c2c(c1C#N)CC(C(C)C)OC2 (stereo not drawn) | -7.43% (inactive) |
| CCNC(=S)NNC(=O)Cc1ccccc1 | -8.55% (inactive) |
| O=C(CSc1nc(-c2ccco2)cc(C(F)(F)F)n1)NCc1cccs1 | -12.1% (inactive) |
| Cc1cc(C)nc(NC(=O)C(C)N2C(=O)c3ccccc3C2=O)n1 (stereo not drawn) | -5.77% (inactive) |
| COC(=O)c1ccc(C(=O)OC)c(NC(=S)N2CCCCC2)c1 | 12.8% (inactive) |
| CN(CC(=O)O)S(=O)(=O)c1ccc2oc3ccccc3c2c1 | -10.6% (inactive) |
| CCOc1ccccc1-c1nc(CN2CCC(C(=O)N3CCOCC3)CC2)c(C)o1 | -7.77% (inactive) |
| CCOc1ccc(OCc2cccc(C(=O)N(CC)CC)c2)cc1 | 160% (active) |
| O=C(/C=C/c1cccc(C(F)(F)F)c1)N1CCN(c2ccccn2)CC1 | -28.6% (inactive) |
| COc1ccc(C(=O)Nc2nncs2)c(OC)c1 | 62.3% (active) |
| O=C(N/N=C\c1cc2c(cc1Cl)OCO2)c1ccc(Br)s1 | -3.59% (inactive) |
| Cn1c(=O)n(C)c2cc(C(=O)Nc3ccc4c(c3)OCO4)ccc21 | 33.6% (active) |
| Cc1cc(NC(=O)Nc2ccc(Cl)cc2)n(-c2ccccc2)n1 | 15.7% (inactive) |
| Cn1cccc1C(=O)Nc1nccs1 | 39.3% (active) |
| Cc1ccc(S(=O)(=O)N/N=C(\c2ccccc2)C2CC2)cc1 | -3.31% (inactive) |
